LmPK inhibitor = qHTS Assay for Inhibitors of Leishmania Mexicana Pyruvate Kinase (LmPK); Q27686; purified LmPK, Kinase-Glo ATP luminescence, 1 h; Potency, µM (doses to about 57.5 µM), for the others: top-dose activity change, negative = inhibition, actives largely listed as inhibitors; 290,000 compounds, 0.37% hits; AID 1721, 2009
Target sequence (Q27686 whole entry, looked up): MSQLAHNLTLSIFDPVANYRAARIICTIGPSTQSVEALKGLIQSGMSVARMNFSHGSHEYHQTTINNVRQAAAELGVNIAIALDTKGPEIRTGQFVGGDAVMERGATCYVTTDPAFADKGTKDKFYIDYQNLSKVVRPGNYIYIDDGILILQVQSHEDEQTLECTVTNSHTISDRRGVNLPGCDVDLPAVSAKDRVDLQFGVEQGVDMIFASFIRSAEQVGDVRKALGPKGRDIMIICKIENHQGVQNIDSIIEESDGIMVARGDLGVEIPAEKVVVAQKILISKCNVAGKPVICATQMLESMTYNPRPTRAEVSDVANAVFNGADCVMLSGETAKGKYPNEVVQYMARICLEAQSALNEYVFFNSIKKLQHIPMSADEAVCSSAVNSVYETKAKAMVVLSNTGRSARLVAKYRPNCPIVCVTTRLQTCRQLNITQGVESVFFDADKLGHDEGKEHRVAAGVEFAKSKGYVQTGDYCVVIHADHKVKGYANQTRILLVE
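qHTS format; LmPK 0.1 nM; substrates PEP 0.5 mM and ADP 0.1 mM. One-hour room-temperature incubation, then coupled luciferase luminescence; 0.5 nM enzyme wells mark activation.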
RE007 growth inh = qHTS Assay for Inhibitors of the HIV-1 protein Vpr; 360,000 compounds, 0.21% hits; Potency, µM (titrated, usually from 92.2 µM), for inactives: at the highest dose activity change, negative = less growth, hits mostly inhibitors; S. pombe RE007 Vpr strain, BacTiter-Glo ATP luminescence, 24 h; AID 651644, 2012; active = well fitted falling curve with a large enough effect; inconclusive = small, poorly fitted or top-dose-only effect; inactive = no such curve, though single readings can be large or run the other way; also: nearly all actives have a fitted effect of over 50% in size
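Fission yeast strain RE007, carrying one chromosomally integrated HIV-1 vpr copy, was seeded at OD 0.01 in PMG+AL medium with 23 nL pinned compound. After 24 h at 30 °C and 99% humidity, viability was read by BacTiter-Glo luminescence.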
AMA1-RON2 inh = qHTS for Inhibitors of AMA1-RON; Towards Development of Antimalarial Drug Lead: Primary Screen; AID 720542, 2013; AlphaScreen AMA1-biotinylated RON2 peptide binding; 360,000 compounds, 0.2% hits; Potency, µM (highest dose often 58.2 µM), for the others: at the highest dose activity change, negative = inhibition, actives largely listed as inhibitors; Plasmodium falciparum AMA1 (3D7) - RON2 peptide interaction;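 also: 0% = vehicle wells and -100% = peptide control; nearly all actives have a fitted effect of over 45% in size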
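AMA1 (3D7) with his tag at 25 nM final met compounds first, then biotinylated RON2 peptide at 25 nM; detection used donor plus acceptor beads, 10 µg/mL apiece, read by AlphaScreen after 30 min at room temperature.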
Tb PYK inh = qHTS of Trypanosoma Brucei Inhibitors; TbPYK enzyme, Kinase-Glo Plus ATP luminescence, 45 min; 410,000 compounds, 0.12% hits; pyruvate kinase (Trypanosoma brucei), Q57TT1; Potency, µM (top dose mostly 76.8 µM), inactives show at the highest dose activity, negative = inhibition, actives largely listed as inhibitors; also: nearly all actives have a fitted effect of over 50% in size
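ADP (130 uM final) triggers the TbPYK reaction after compound addition; incubation is 45 min at room temperature. Kinase-Glo Plus is then added and luminescence imaged. Normalized data are fitted to concentration-effect curves.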
Starred values were filed as active, the others as inactive; u = inconclusive; x = not tested or not shown; ! = repeats disagree; [ ] = dose if it differs, or a comment. An excerpt weighted towards active compounds, which were near 0.68% of everything screened. Unless noted, calls follow the shape of the dose curve; as a rule, active = well fitted curve in the direction sought with a large enough effect; inconclusive = small, poorly fitted or top-dose-only effect, or another doubt; inactive = no such curve, though single readings can be large; an effect the other way counts as inactive or inconclusive. Unless noted, % is scaled to controls: 0 for no effect and ±100 for the full control effect; potency is read from the fitted curve at half-maximal effect.

SMILES	LmPK inhibitor	RE007 growth inh	AMA1-RON2 inh	Tb PYK inh
CCOc1ccc(C(=O)OCC(=O)Nc2cccnc2Cl)cc1OCC	x	-20.8%	13.2%[11.6 µM]	0.6%
COc1cc(CN2C[C@@H](CO)O[C@@H](n3cnc4c(N(C)C)ncnc43)C2)cc(OC)c1OC	x	-2.2%[18.4 µM]	-9.7%	-12.3%
COc1cccc(-c2nc(CS(=O)(=O)CC(=O)NC3CCCCC3C)c(C)o2)c1 (stereo not given)	-1.8%	0.6%	10.0%	-1.2%
Cc1c(C(=O)NCc2ccccn2)sc(=O)n1Cc1ccc(-c2ccccc2)cc1	x	7.4%[18.4 µM]	0.0%	6.7%
COc1ccc(C(=O)/C=C/c2ccc(O)cc2)cc1	-13.9%	-20.1%	-17.6%	-2.2%
C/C(=N\NC(=O)c1ccccc1O)c1cccs1	14.1µM*	-25.3%	14.3%	-26.1%
Cc1ccc(S(=O)(=O)N2CCOCC2)cc1C(=O)OCC(=O)Nc1ccc(Cl)cn1	x	-5.9%	-8.8%	0.2%
CC(/C=N/N1CCN(c2ccccc2)CC1)=C\c1ccccc1	-17.4%	4.3%	-8.0%	4.7%
O=[N+]([O-])c1cccc2c([N+](=O)[O-])cccc12	x	-3.8%	11.0%	-3.3%
O=C1CCCN1CCC1CCN(C2CC(=O)N(c3ccc(Cl)cc3)C2=O)CC1 (stereo not given)	-10.4%	5.01µM*	-1.3%	4.0%
CC(=O)N1N=C(c2ccc(C)cc2)OC1c1cccnc1 (stereo not given)	-11.3%	-10.7%	-4.7%	1.9%
Cn1c(=O)[nH]c(=O)c2c1[nH]c(=S)n2Cc1ccc(Cl)cc1	u	x	33.5%	5.62µM*
O=S1(=O)C=C(Sc2nc3ccccc3s2)c2ccccc21	-7.3%	10µM*	20.9%	2.2%
COc1ccccc1N1CCN(/N=C/C=C/c2ccccc2[N+](=O)[O-])CC1	-6.4%	-15.4%	5.62µM*	-1.5%
Cn1nccc1C(=O)N/N=C/c1ccccc1[N+](=O)[O-]	u	8.4%	3.1%	-7.3%
CN(Cc1c(O)ccc2c1oc(=O)c1ccccc12)C1CCCCC1	-9.8%	-5.8%	21.2µM*	1.4%
CCCCOc1ccc(C(=O)OCC(=O)N2CCCCCC2)cc1	x	4.9%	-9.7%	-11.0%
COCCN(C(=O)COC(=O)CCc1ccc(OC)cc1)c1c(N)n(Cc2ccccc2)c(=O)[nH]c1=O	x	8.7%	-6.8%	1.2%
SC(COCc1ccccc1)CN1CCN(Cc2ccc3c(c2)OCO3)CC1 (stereo not given)	3.7%	8.3%	25.1µM*	5.0%
CCCCNc1c([N+](=O)[O-])cc(C)cc1[N+](=O)[O-]	4.2%	-0.3%	18.9µM*	0.6%
CC(=O)c1ccc(-c2nc3ccccc3n2C)o1	15.8µM*	-15.4%	-0.4%	-24.2%
CCc1ccc(C2=NN(S(C)(=O)=O)C(c3cccs3)C2)cc1 (stereo not given)	22.4µM*	-14.4%	13.1%	-6.9%
COc1ccc(N2CCN(c3ncnc4scc(-c5ccc(F)cc5)c34)CC2)cc1	-3.4%	-1.9%	12.6µM*	6.5%
Nc1ccc(/C=C/C(=O)c2ccco2)cc1	-21.6%	u	-5.7%[2.32 µM]	-3.6%
Cc1occc1C(=O)Nc1ccc2c(c1)CCC2	12.6µM*	u	-12.7%	-20.8%
SMILES	LmPK inhibitor	RE007 growth inh	AMA1-RON2 inh	Tb PYK inh
COc1ccc(Br)cc1/C=N/N1CCN(Cc2ccccc2Cl)CC1	15.8%	-3.0%	8.91µM*	-4.9%
O=C(COC(=O)c1ccccc1-n1cnnn1)c1ccc(F)c(F)c1	x	-7.4%	0.6%	-3.0%
O=C1C(C=Nc2ccccc2)=C(O)c2ccccc21	3.55µM*	-23.4%	-7.7%	0.0%
Cc1cc(C(=O)N/N=C/c2cc(Br)cc([N+](=O)[O-])c2O)c2ccccc2n1	-2.0%	8.0%	35.5µM*	-11.7%
COc1ccc2c(c1OC)C(=O)OC2Nc1nc(-c2cccc([N+](=O)[O-])c2)cs1 (stereo not given)	11.5%	-10.1%	-21.0%	-2.7%
O=C(N/N=C/c1ccc(Cl)cc1)c1sccc1OCc1ccc(F)cc1	7.8%	5.0%	39.8µM*	0.2%
Cc1cc(C)n2cc(COc3ccc4ccccc4c3)nc2n1	-0.1%	-5.1%	25.9%	-9.7%
O=C(NCCCn1ccnc1)Nc1cccc(Cl)c1	-5.6%	-6.0%	25.1µM*	3.9%
Cc1[nH]n(-c2ccccc2)c(=O)c1C=Nc1cccc2cccnc12	1.1%	-3.8%	6.0%	-2.6%
Cc1cc([N+](=O)[O-])c2ccccc2[n+]1[O-]	-4.2%	14.1µM*	1.9%	-1.0%
Cc1cc(=O)n2c(sc3ccccc32)c1C#N	2.2%	2.1%	9.0%	-2.2%
COCCn1c(O)c(/C=N/NC(=O)CSC(=S)N2CCCC2)c(=O)[nH]c1=S	x	10.1%	72.2%	0.1%
COc1ccc(N/C=C2\CCc3ccccc3C2=O)cc1	12.6µM*	u	18.5%	u
N#C/C(=C1/CCCCCN1)c1nc2ccccc2[nH]1	3.7%	-1.1%	-5.2%	2.8%
Cc1[nH]n(-c2ccccc2)c(=S)c1C=Nc1cccc([N+](=O)[O-])c1	-26.8%	12.7%	7.7%	3.16µM*
COCCOCC(O)CN1CCN(c2ccc(C)cc2)CC1 (stereo not given)	-1.1%	-0.5%	14.1µM*	-6.4%
O=C(C1CCN(C2CC(=O)N(c3cccc(Cl)c3)C2=O)CC1)N1CCCCCC1 (stereo not given)	9.6%	7.08µM*	-6.2%	-21.1%
O=C(CN1C(=O)COc2ccccc21)NCCCN1CCCCC1	0.1%	-10.9%	-5.4%	-11.9%
CC(C)CN(C(=O)COC(=O)c1ccccc1SCC(=O)N1CCCC1)C1CCS(=O)(=O)C1 (stereo not given)	x	9.0%	10µM*	4.3%
COc1ccc(C(=O)Oc2cc(/C=N/NC(N)=S)ccc2OC)cc1	3.5%	-4.8%	2.4%	0.3%
CCOC(=O)CC(=O)CSc1ccc2nnc(-c3ccc(F)cc3)n2n1	2.6%	-5.0%	2.5%	0.8%
CN(C)c1ccc(N=Nc2cccc(F)c2)cc1	-8.1%	5.4%	8.91µM*	4.1%
O=C(Nc1cccc(S(=O)(=O)C(F)F)c1)c1ccc(S(=O)(=O)N2CCOCC2)cc1	-7.0%	19.7%	-15.9%	2.2%
Cc1ccc(N=Nc2ccc3ccccc3c2O)cc1	-18.0%	-9.9%	2.82µM*	-16.5%
O=C(NCCCN1CCOCC1)c1ccc2nc(Cc3ccccc3F)oc2c1	-4.3%	0.4%	3.3%	2.6%
Oc1c(N=Nc2ccc(F)cc2)ccc2ccccc12	-8.1%	-23.5%	1.78µM*	u
O=C(Oc1cccc(C(=S)N2CCOCC2)c1)c1ccccc1	-2.5%	2.8%	0.5%	-15.7%
